Pf growth 48h – P. falciparum growth inhibition at 48 hours (one generation); P. falciparum luciferase growth in erythrocytes, 48 h; Potency, µM (top dose mostly 28.7 µM), without a hit: at the top dose activity change, negative = inhibition, actives largely listed as inhibitors; actives 5.9% (n = 310,000); AID 504832; also: potency is read from the fitted curve at half-maximal effect; % is scaled to controls: 0 for no effect and ±100 for the full control effect
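First compound was added to culture medium, then infected red cells at 0.1% parasitemia and 2% hematocrit (final). After incubation at 37 C under 5% CO2, luciferase detection reagent was dispensed and light output recorded.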
Cycloheximide cs – counter-screen for Shiga toxin inhibitors: cycloheximide protein synthesis inhibition; cell reporter, cycloheximide protein synthesis inhibition counterscreen; max response, %; actives 12% (n = 300,000); in the data active = max response mostly above about 13%, no sharp cut-off; inactive = mostly below about 14%; also: read at 38.3 µM for the half of the compounds with a filed dose; 0% is about no effect
LmPK inh – inhibitors of Leishmania mexicana pyruvate kinase; actives 0.37% (n = 290,000); AID 1721; Q27686; Potency, µM (doses to about 57.5 µM), without a hit: at the highest dose activity change, negative = inhibition, usual class: inhibitors; purified LmPK, Kinase-Glo ATP luminescence, 1 h; also: potency is read from the fitted curve at half-maximal effect; % is scaled to controls: 0 for no effect and ±100 for the full control effect
Target sequence (Q27686 whole entry, looked up): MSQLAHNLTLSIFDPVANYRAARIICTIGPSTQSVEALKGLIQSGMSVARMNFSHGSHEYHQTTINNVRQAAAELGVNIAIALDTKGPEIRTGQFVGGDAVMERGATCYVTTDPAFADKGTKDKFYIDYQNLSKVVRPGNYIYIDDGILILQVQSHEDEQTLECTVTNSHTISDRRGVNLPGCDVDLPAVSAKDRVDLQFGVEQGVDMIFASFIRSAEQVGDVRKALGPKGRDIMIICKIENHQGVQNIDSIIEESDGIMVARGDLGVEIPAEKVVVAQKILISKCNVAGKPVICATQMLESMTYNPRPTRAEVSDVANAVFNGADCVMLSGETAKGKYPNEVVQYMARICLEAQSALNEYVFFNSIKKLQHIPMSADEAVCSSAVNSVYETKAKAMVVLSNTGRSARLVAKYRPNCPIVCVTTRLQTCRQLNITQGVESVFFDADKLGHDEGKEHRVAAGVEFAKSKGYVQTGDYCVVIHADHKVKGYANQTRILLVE
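qHTS format; LmPK 0.1 nM; substrates PEP 0.5 mM and ADP 0.1 mM. One-hour room-temperature incubation, then coupled luciferase luminescence; 0.5 nM enzyme wells mark activation.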
Pf growth 96h – inhibits malaria parasite growth, 96 h; P. falciparum luciferase reporter growth, 96 h; Potency, µM (highest dose often 28.7 µM), for the others: at the top dose activity change, negative = inhibition, usual class: inhibitors; actives 6.9% (n = 320,000); AID 504834; also: potency is read from the fitted curve at half-maximal effect; % is scaled to controls: 0 for no effect and ±100 for the full control effect
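Cell-based qHTS: luciferase-tagged P. falciparum in erythrocytes (2% hematocrit, 0.05% parasitemia final) incubated with compounds for 96 hours, 37 C, 5% CO2; luciferase detection reagent then added and luminescence measured.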
Shiga inhibitor – inhibitors of Shiga toxin in Vero cells; Vero cells, Shiga toxin protein synthesis inhibition reporter; actives 9.2% (n = 290,000); inhibition, % at 38.7 µM; in the data active = inhibition mostly above about 28%, no sharp cut-off; inactive = mostly below about 43%; also: 0% is about no effect
* hit, by the source's call; [ ] = another dose, or the depositor's remark. A selection: hits, their analogues and other compounds. The true share with any hit is near 22%. Unless noted, calls follow the shape of the dose curve; as a rule, active = well fitted inhibition curve with a large enough effect; inconclusive = small, poorly fitted or top-dose-only effect, or another doubt; inactive = no such curve, though single readings can be large or run the other way.

Results for O=C(c1ccc(=O)[nH]n1)N1CCc2ccccc2C1 ?
Pf growth 48h: -3.8%; Cycloheximide cs: 5.7; LmPK inh: 3.1%; Pf growth 96h: -15.3%; Shiga inhibitor: 19.9

What do the screens show for `CCOc1ccc(NC(=O)CN(C)C(=O)CCCOc2ccc(Cl)c(C)c2)cc1OCC`?
Pf growth 48h: -18.3%; Cycloheximide cs: 10.9; LmPK inh: -5.9%; Pf growth 96h: inconclusive; Shiga inhibitor: -21.9

How did O=c1c2c(nc3cc(-c4cccc(F)c4)[nH]n13)CCC2 do in these assays?
Pf growth 48h: 150.2%; Cycloheximide cs: 50.7*; LmPK inh: -21.1%; Pf growth 96h: 0.7%; Shiga inhibitor: 94.8*

Results for Cc1ccc(C)n1-c1sc2c(c1C#N)CCC(C)C2 (configuration not stated) ?
Cycloheximide cs: 7.3; LmPK inh: 1.2%; Pf growth 96h: 6.57µM*; Shiga inhibitor: 43.1

Results for COc1ccccc1NC(=O)C(C)OC(=O)c1cc2ccccc2[nH]1 (configuration not stated) ?
Pf growth 48h: 9.28µM*; Pf growth 96h: inconclusive

How did Cc1ccc(NC(=O)c2ccccc2NS(=O)(=O)c2ccc(Cl)s2)cc1S(=O)(=O)N1CCOCC1 do in these assays?
Pf growth 48h: 11.7µM*; Cycloheximide cs: -2.3; LmPK inh: 2.2%; Pf growth 96h: inconclusive; Shiga inhibitor: 9.6

How did Nc1ccc(Br)cc1Br do in these assays?
Pf growth 48h: -12.7%; Cycloheximide cs: -2.3; LmPK inh: 0.0%; Pf growth 96h: inconclusive; Shiga inhibitor: 30.4

What do the screens show for `COc1cc(C#CC#CCN2CCCCC2)ccc1O`?
Pf growth 48h: 8.28µM*; Cycloheximide cs: 16.4; LmPK inh: 5.7%; Pf growth 96h: 20.4%; Shiga inhibitor: 8.5

How did COc1ccccc1OC(=O)Oc1ccccc1OC do in these assays?
Pf growth 48h: 1.9%; Pf growth 96h: 7.1%

Results for CCOC(=O)CC1C(=O)NCCN1Cc1ccc(OC)c(OC)c1 (configuration not stated) ?
Pf growth 48h: 0.4%; Cycloheximide cs: -1.2; LmPK inh: -0.4%; Pf growth 96h: 10.4µM*; Shiga inhibitor: -4.3

What do the screens show for `C=CCn1c(SCC(=O)Nc2ccc(OC)cc2)nc2ccccc2c1=O`?
Pf growth 48h: -3.4%; Cycloheximide cs: 0.5; LmPK inh: 7.3%; Pf growth 96h: 105.3%; Shiga inhibitor: 18.6

What do the screens show for `O=C(Nc1cccc(Cl)c1)OC1CCCCc2cccnc21` (configuration not stated)?
Pf growth 48h: 3.7µM*; Cycloheximide cs: -1.7; LmPK inh: -3.5%; Pf growth 96h: -24.6%; Shiga inhibitor: -8.6

What do the screens show for `CO[C@@]12[C@H](COC(N)=O)C3=C(C(=O)C(C)=C(N)C3=O)N1C[C@@H]1N[C@@H]12`?
Pf growth 48h: 13.1µM*; Pf growth 96h: 5.22µM*

What do the screens show for `C[C@]12CC[C@@H]3c4ccc(O)cc4CC[C@H]3[C@@H]1CC[C@H]2O`?
Cycloheximide cs: 8.1; Shiga inhibitor: 0.8

How did Cc1cc(SCC(=O)NCC2CCCO2)nc2ccccc12 (configuration not stated) do in these assays?
Pf growth 48h: 2.8%; Cycloheximide cs: -2.4; LmPK inh: -4.9%; Pf growth 96h: 0.8%; Shiga inhibitor: 17.7

How did O=C(Cc1cccs1)N/N=C/C=C\c1ccccc1[N+](=O)[O-] do in these assays?
Pf growth 48h: 60.0%; Cycloheximide cs: 32.7*; LmPK inh: 4.5%[11.5 µM]; Pf growth 96h: inconclusive; Shiga inhibitor: 84.7*

Results for O=S(=O)(NCCN1CCCC1)c1ccc(Br)cc1 ?
Pf growth 48h: 7.7%; Cycloheximide cs: -2.3; LmPK inh: 0.5%; Pf growth 96h: -22.6%; Shiga inhibitor: 12.9

How did CCOC(=O)Nc1cc(Br)c2c(c1)OCCO2 do in these assays?
Pf growth 48h: 43.3%; Cycloheximide cs: 33.6*; LmPK inh: -12.1%; Pf growth 96h: inconclusive; Shiga inhibitor: 41.5

What do the screens show for `O=C(CO)N/N=C/c1cccc(Cl)c1Cl`?
Pf growth 48h: -8.5%; Cycloheximide cs: 1.1; LmPK inh: -4.5%; Pf growth 96h: inconclusive; Shiga inhibitor: -3.3

Results for CCOc1ccc(/C(O)=C2/C(=O)C(=O)N(c3nc(C)c(C)s3)C2c2ccco2)cc1 (configuration not stated) ?
Pf growth 48h: 43.5%; Cycloheximide cs: 17.5*; LmPK inh: -0.4%; Pf growth 96h: 37.3%; Shiga inhibitor: 122.9*

How did Cc1ccc(NC(=O)/C(C#N)=C/c2ccc(C)s2)c(C)c1 do in these assays?
Cycloheximide cs: 40.0*; LmPK inh: 13.3%; Pf growth 96h: 4.5%; Shiga inhibitor: 53.2

How did O=C(Cc1cccs1)NCc1ccc(Cl)cc1 do in these assays?
Pf growth 48h: 22.1%; Cycloheximide cs: 15.1*; LmPK inh: -0.7%; Pf growth 96h: 0.0%; Shiga inhibitor: 15.2

Results for COc1ccc(-n2c(=O)cc(N3CCN(c4ccccc4)CC3)[nH]c2=O)cc1 ?
Pf growth 48h: 2.8%; Cycloheximide cs: 60.3*; LmPK inh: -2.4%; Pf growth 96h: inconclusive; Shiga inhibitor: -12.2

How did CCCNC(=O)c1ccc(OC)cc1OC do in these assays?
Pf growth 48h: 35.9%; Cycloheximide cs: -2.7; LmPK inh: 0.7%; Pf growth 96h: 23.1%; Shiga inhibitor: 3.0

How did CC(C(=O)NC(N)=O)N1C(=O)NC(c2ccccc2)(c2ccccc2)C1=O (configuration not stated) do in these assays?
Pf growth 48h: -2.6%; Cycloheximide cs: -10.7; LmPK inh: 2.9%; Pf growth 96h: 24.5%; Shiga inhibitor: -6.1

What do the screens show for `Cc1ccccc1OCC(=O)N1CCc2ccccc2C1`?
Pf growth 48h: 13.8%; Cycloheximide cs: 14.7; LmPK inh: 8.4%; Pf growth 96h: 11.4%; Shiga inhibitor: 18.6

How did Cc1cc(C(=O)NCC(c2cccs2)N2CCOCC2)ccc1[N+](=O)[O-] (configuration not stated) do in these assays?
Pf growth 48h: -13.6%; Cycloheximide cs: 1.5; LmPK inh: -6.8%; Pf growth 96h: -1.6%; Shiga inhibitor: -6.3

What do the screens show for `O=C(NCC1CCCO1)c1ccccc1-c1nc(-c2ccccc2)no1` (configuration not stated)?
Pf growth 48h: 15.0%; Cycloheximide cs: 35.1*; LmPK inh: -2.5%; Pf growth 96h: 12.8%[5.75 µM]; Shiga inhibitor: 111.8*

How did CC1(c2ccc3ccccc3c2)NC(=O)N(CC(=O)Nc2cccc(S(=O)(=O)N3CCOCC3)c2)C1=O (configuration not stated) do in these assays?
Pf growth 48h: -13.0%; Cycloheximide cs: -2.5; LmPK inh: 2.4%; Pf growth 96h: inconclusive; Shiga inhibitor: 18.3

Results for Cc1ccc(NC(=S)Nn2cnnc2)c(C)c1 ?
Pf growth 48h: 3.9%; Cycloheximide cs: -2.1; LmPK inh: 4.7%; Pf growth 96h: 25.2%; Shiga inhibitor: -13.5
